The results in this text go back to PubChem BioAssay (NCI).

The panel holds about 83,000 compounds, 20% with a hit somewhere; the sample as a whole holds those more often.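 How to read the values: 0–100, growth inhibition (40 = 60% inhibited); 0, no net growth; -100 to 0, cell death (-40 = 40% of starting cells died; -100 = all dead).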 Values without a mark were called inactive. Rule for the calls: active = growth percent below 10; inactive = the rest.

This experiment relates to HL-60(TB) leukemia. As to the kind of experiment: NCI-60 one-dose screen, 48 h (100 = growth as untreated, 0 = no growth, -100 = all killed). The note with it: 10 µM unless noted.
Consider `Cc1ccc2c(n1)C(=O)C(Cl)=C(Nc1cccc(C(C)C)c1)C2=O`, for which the growth is 10.3%. For `Cc1ccc(S(=O)(=O)NCCCNc2nccc(-c3[nH]c(-c4ccccc4)nc3-c3ccc(F)c(O)c3)n2)cc1`, the growth is 82.4%. The figure for `COc1ccccc1N1CCN(C2=CC(=O)C(C)=C(C)C2=O)CC1` is 113%.

`COc1ccc(-c2nc3cccc(O)c3c(=O)n2Cc2ccccc2)cc1COc1ccc(NC(C)=O)cc1`: the growth was 45.4% [3 µM].
